G9a inh: blocks human histone lysine methyltransferase G9a. Q96KQ7. G9a H3K9 monomethylation, AlphaScreen, 2 h. Potency, µM (titrated, usually from 102 µM), without a hit: top-dose activity, negative = inhibition, hits mostly inhibitors. hit rate 8.8% among 350,000; note: potency is the fitted concentration of half-maximal effect; % is set by controls: 0 for no effect and ±100 for the full control effect; nearly all actives have a fitted effect of over 75% in size
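Using a bead-based AlphaScreen, monomethylated H3K9 product from 2 h room-temperature reactions (G9a 20 nM, peptide 500 nM, SAM 20 uM) was detected with 0.5 ug/mL rabbit anti-H3K9me1 antibody.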
CtBP-E1A blk: inhibitors of CtBP/E1A interaction; AlphaScreen GST-E1A/His-CtBP binding, 1536-well; hits give low values; activity change, % (no concentration beside the values); hit rate 0.49% among 340,000; AID 651724; in the data active = activity change below about -65%; inconclusive = mostly about -30% to -63%; note: % is set by controls: 0 for no effect and ±100 for the full control effect
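Protein mix (5X: 125 nM each GST-E1A, His-CtBP) was incubated with pinned compound 2 h at 37 deg C in dark, in 50 mM Tris pH 8.0 buffer with 300 mM NaCl. Glutathione donor and nickel acceptor beads followed; AlphaScreen signal read after 1 h.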
HP1b chromo inh: blocks HP1-beta chromodomain binding to methylated histone tails | P83916 | AlphaScreen HP1-beta / biotin-H3K9me3 peptide binding | Potency, µM (doses to about 114 µM), without a hit: top-dose activity change, negative = inhibition, hits mostly inhibitors | hit rate 0.56% among 390,000; note: potency is the fitted concentration of half-maximal effect; nearly all actives have a fitted effect of over 70% in size
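Compound inhibition of the preformed complex between 50 nM HP1-beta and 50 nM biotinylated H3K9me3 peptide was read by AlphaScreen. Buffer was PBS pH 7.4 with 0.01% Tween-20. Incubations ran 30 min at room temperature, with 10 ug/mL donor/acceptor beads.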
JMJD2A Tudor: JMJD2A Tudor domain (human) inhibition | O75164 | AlphaScreen JMJD2A-Tudor / H3K4me3 peptide binding | Potency, µM (top dose mostly 114 µM), inactives show at the highest dose activity change, negative = inhibition, actives largely listed as inhibitors | hit rate 4.4% among 390,000 | AID 504339; note: potency is the fitted concentration of half-maximal effect; % is set by controls: 0 for no effect and ±100 for the full control effect; nearly all actives have a fitted effect of over 50% in size
Target sequence (O75164 whole entry, looked up, the tested form may be a part): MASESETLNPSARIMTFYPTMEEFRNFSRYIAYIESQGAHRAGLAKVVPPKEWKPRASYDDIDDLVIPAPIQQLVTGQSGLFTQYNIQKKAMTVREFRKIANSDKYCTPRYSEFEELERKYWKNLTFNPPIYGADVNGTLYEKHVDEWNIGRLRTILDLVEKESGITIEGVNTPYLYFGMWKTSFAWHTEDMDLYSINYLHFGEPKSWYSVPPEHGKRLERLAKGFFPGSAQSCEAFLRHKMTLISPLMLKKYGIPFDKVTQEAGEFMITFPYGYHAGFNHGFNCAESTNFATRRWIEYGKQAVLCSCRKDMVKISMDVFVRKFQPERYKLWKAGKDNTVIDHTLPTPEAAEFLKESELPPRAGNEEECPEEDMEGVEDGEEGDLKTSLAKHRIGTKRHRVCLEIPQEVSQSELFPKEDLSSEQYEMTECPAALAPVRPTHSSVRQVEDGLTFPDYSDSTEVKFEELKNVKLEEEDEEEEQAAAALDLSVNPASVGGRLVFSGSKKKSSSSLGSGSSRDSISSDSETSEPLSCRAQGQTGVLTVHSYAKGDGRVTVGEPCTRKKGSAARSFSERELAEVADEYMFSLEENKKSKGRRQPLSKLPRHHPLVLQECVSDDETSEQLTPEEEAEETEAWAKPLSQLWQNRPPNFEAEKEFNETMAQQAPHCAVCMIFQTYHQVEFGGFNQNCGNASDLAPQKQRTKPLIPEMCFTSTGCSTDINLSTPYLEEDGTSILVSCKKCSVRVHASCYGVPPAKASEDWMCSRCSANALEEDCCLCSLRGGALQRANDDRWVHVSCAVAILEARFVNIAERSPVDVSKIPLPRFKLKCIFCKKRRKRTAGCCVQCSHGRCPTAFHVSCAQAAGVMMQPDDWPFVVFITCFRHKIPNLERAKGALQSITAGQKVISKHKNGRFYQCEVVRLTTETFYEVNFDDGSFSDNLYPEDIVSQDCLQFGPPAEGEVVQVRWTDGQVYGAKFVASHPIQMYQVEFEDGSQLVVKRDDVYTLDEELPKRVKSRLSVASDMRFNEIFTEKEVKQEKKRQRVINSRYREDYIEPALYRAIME
Six1-Eya2 inh: blocks human Six1 binding to Eya2 | activity change, % (test concentration not listed) | Q15475+O00167 | AID 651725 | AlphaScreen GST-Six1/His-Eya2 binding, biochemical; hits give low values | hit rate 0.56% among 360,000; in the data active = activity change below about -65%; inconclusive = mostly about -30% to -63%; note: % is set by controls: 0 for no effect and ±100 for the full control effect
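Homogeneous AlphaScreen proximity assay pairing GST-Six1 with His-tagged Eya2 (added as 5X mix: 250 nM and 500 nM) in 50 mM Tris pH 8.0, 300 mM NaCl, 1 mM TCEP. Glutathione donor and nickel acceptor beads; 1 h, 37 °C, dark.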
BAZ2B block: blocks human BAZ2B; Q9UIF8; AlphaScreen BAZ2B-H3K14Ac peptide displacement; Potency, µM (doses to about 114 µM), without a hit: at the top dose activity change, negative = inhibition, hits mostly inhibitors; hit rate 4.4% among 360,000; AID 504333; note: potency is the fitted concentration of half-maximal effect; % is set by controls: 0 for no effect and ±100 for the full control effect; nearly all actives have a fitted effect of over 60% in size
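Complex of BAZ2B and biotin-H3K14Ac (50 nM apiece) forms over 30 min at RT, then faces library compounds up to 110 uM for another 30 min; AlphaScreen beads added, 20 min dark incubation, luminescence read.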
Active calls of the source: *; ? = inconclusive; / = no result given; [ ] = another dose, or the depositor's remark. The list is not random: actives were taken first. Their share in the collection is about 10%. Unless noted, calls come from the whole dose curve; as a rule, active = well fitted inhibition curve with a large enough effect; inconclusive = small, poorly fitted or top-dose-only effect; inactive = no such curve, though single readings can be large or run the other way.

SMILES | G9a inh | CtBP-E1A blk | HP1b chromo inh | JMJD2A Tudor | Six1-Eya2 inh | BAZ2B block
CC1=C(C(=O)Nc2ccccc2)C(c2ccc(C)o2)n2c(s/c(=C/c3ccccc3)c2=O)=N1 (stereo not drawn) | -8% | -1 | 42% | -6% | -17 | 2%
COc1ccc(F)cc1C(=O)C1CCCN(Cc2c(C)n(C)n(-c3ccccc3)c2=O)C1 (stereo not drawn) | 0%[0.501 µM] | 4 | -1% | -18% | 10 | 2%
Nc1c(Cl)ncnc1N/N=C/c1ccncc1 | 45µM* | 0 | 32% | 1% | 4 | -9%
CCNc1ccc(N=Nc2c(C)n(C)n(-c3ccccc3)c2=O)cc1 | ? | -6 | 6% | -27% | -6 | 32µM*
Cc1cc(C)cc(N2CC(C(=O)OCC(=O)Nc3cc(C)on3)CC2=O)c1 (stereo not drawn) | 50µM* | 5 | 12% | -3% | 2 | -9%
CC(=O)N1CCC(N(C(=O)Nc2ccc(C)c(C)c2)C2CCCC2)CC1 | ? | -5 | 25% | -7% | 3 | 8%
N#CC1C(=N)Cc2ccccc2-c2ccccc21 (stereo not drawn) | / | 1 | 2% | ? | -8 | /
NC(=S)N=Nc1c(O)cc(O)c2[nH]c(=O)ccc12 | / | -3 | 18µM* | 50µM* | -85* | /
O=C(c1ccco1)N1CCN(Cc2ccccc2F)CC1 | 28µM* | 4 | ? | 28µM* | 2 | ?
Cc1ccc(CNC(=O)CN2CCCC(C)C2)cc1 (stereo not drawn) | 13% | -1 | 20% | -4% | -1 | 35%
COc1ncc2nc(CCc3ccccc3)c(=O)n(Cc3ccc(F)cc3)c2n1 | -5%[12.7 µM] | / | / | / | / | /
CCOC(=O)c1ccccc1NC(=O)c1ccc2nccnc2c1 | -27% | -6 | -11% | 50µM* | -8 | /
O=c1cc(CO)oc(CN2CCN(c3ccccc3F)CC2)c1O | ? | -2 | 20% | ? | -4 | -31%
CCCn1nc(C(=O)Nc2ccc3nc(N4CCOCC4)sc3c2)ccc1=O | 50µM* | -18 | 11% | -14% | 10 | -7%
CCOc1ccc(Nc2nc(-c3sc(N)nc3C)cs2)cc1 | 35µM* | -18 | ? | 50µM* | -18 | 45µM*
O=C(CNCc1cccc2ccccc12)Nc1ccccc1[N+](=O)[O-] | 50µM* | ? | ? | ? | 0 | ?
Cc1ccc(NC(=O)CN2CCN(C)CC2)cc1Br | / | / | ? | 5.6µM* | 2 | 50µM*
Cc1cc(N2CCCCC2)nc2ccc(NC(=O)/C=C/c3ccccc3OC(C)C)cc12 | -30%[59 µM] | / | 9% | -21% | / | -18%
COc1ccccc1-c1nc(C#N)c(N2CCC(Cc3ccccc3)CC2)o1 | ? | -23 | ? | ? | ? | -1%
O=C(CN1c2ccccc2Sc2ccccc21)N/N=C/c1ccccc1 | -23%[59 µM] | 5 | 23% | -22% | -24 | ?
O=C(Nc1nnc(-c2ccco2)o1)c1ccc2ccccc2c1 | -4%[59 µM] | -19 | 48% | -15%[57.1 µM] | -18 | 8%
Cc1cc(CN(C)C(=O)CC2C(=O)NCCN2Cc2c(F)cccc2Cl)n[nH]1 (stereo not drawn) | 40µM* | 3 | 24% | 9% | 2 | 33%
Cc1ccc2c(c1C)NC(C)CC2C (stereo not drawn) | 14µM* | 4 | -13% | -8%[11.4 µM] | -2 | ?
COc1cccc2cc3c(=O)n(-c4ccccc4)nc-3oc12 | ? | -1 | -9% | 45µM* | -4 | ?
Fc1ccccc1-c1nc2ncccc2o1 | / | 10 | 21% | 6% | -8 | -2%
SMILES | G9a inh | CtBP-E1A blk | HP1b chromo inh | JMJD2A Tudor | Six1-Eya2 inh | BAZ2B block
CN1CCN(/N=C/c2c3ccccc3c(Cl)c3ccccc23)CC1 | 35µM* | 0 | ? | 40µM* | ? | 20µM*
CCCN1CCN(C(=S)Nc2sc(CC)cc2C(=O)OC)CC1 | 50µM* | / | 15% | ? | -21 | -37%
CC(=O)CCc1ccc(OCCCCN2CCC(Cc3ccccc3)CC2)cc1 | 10µM* | 13 | ? | 3.5µM* | -2 | 50µM*
COc1ccc(/C=N/Nc2cc(C)nc3ccc(Br)cc23)cc1 | -6%[2.33 µM] | -13 | ? | ? | -6 | ?
CCCCS/C(=C(/C#N)C(N)=O)c1cc2c([nH]1)CCCC2 | 20µM* | -7 | ? | 45µM* | -13 | 40µM*
C=CCCN(C(C)C(=O)OC)S(=O)(=O)c1ccccc1Br (stereo not drawn) | / | / | 61% | 2% | / | /
Cc1ccc(S(=O)(=O)N2CCC(C(=O)N3CCCC(C(F)(F)F)C3)CC2)cc1C (stereo not drawn) | 5% | -17 | 26% | -6% | 0 | 9%
Nc1[nH]c(C(=O)c2ccccc2)c(-c2ccc(F)cc2)c1C(=O)NCc1ccccc1 | / | -1 | / | / | 2 | /
COCCn1nnnc1C(c1ccc(OC)cc1)N1CCC(C)CC1 (stereo not drawn) | -29%[12.7 µM] | -7 | 18% | -9% | 3 | ?
COc1cc(/C(C)=N/Nc2ccc(C(=O)O)cc2)cc(OC)c1OC | ? | 6 | 20% | -13% | -2 | 1%
CCOC(=O)c1cc2c(OC)c(OC)ccc2c2[nH]cc(C#N)c(=O)c12 | / | -6 | / | / | 3 | /
COc1ccc(CN2C(=O)c3ccccc3NC2c2ccc(OC)c(COc3ccc(NC(C)=O)cc3)c2)cc1 (stereo not drawn) | / | / | / | -24% | / | /
CCOc1cc2[nH]c(=S)n(Cc3ccc(C(=O)NCC(OC)OC)cc3)c(=O)c2cc1OCC | -11% | -2 | 55% | 11% | -2 | 1%
COc1ccc(-c2oc3cccnc3c2C#CCO)cc1 | 50µM* | -15 | 28% | -7% | -12 | -3%
S=c1[nH]ccn1-c1c(Cl)cccc1Cl | 10µM* | -3 | 25%[57 µM] | 2% | -4 | -12%
CC(OC(=O)c1ccccc1NCCO)C(=O)NCC(=O)Nc1ccc(F)c(F)c1F (stereo not drawn) | 28µM* | 15 | 16% | 10% | -15 | -2%
CCOCCSc1c(C)cnc2c1c(=O)n(C)c(=O)n2C | 13µM* | / | 13% | -15% | / | -3%
COc1ccc(C2/C(=C(\O)c3ccc4c(c3)OCCO4)C(=O)C(=O)N2Cc2cccnc2)cc1 (stereo not drawn) | -95% | / | 44% | 3% | 1 | -5%
COc1ccc(C(=O)N/N=C(\C)CC(=O)Nc2ccc(N(C)C)cc2)c(OC)c1 | 13%[0.501 µM] | -4 | ? | ? | -27 | 40µM*
Cc1cccc(S(=O)(=O)Nc2ccc3c(c2)OCCO3)c1 | / | / | 5% | -32% | 3 | 0%
CN1/C(=C\C=Nc2ccc3ccccc3c2)C(C)(C)c2ccccc21 | 1.8µM* | / | / | / | / | -35%
CNCc1ccccc1Sc1ccc(O)c(O)c1 | 13µM* | -2 | ? | 79µM* | -2 | ?

Compound activity as filed in PubChem.
